Hits are enriched below; roughly 2.9% of the tested compounds scored in any of these assays.
12-LOX inh: blocks human arachidonate 12S-lipoxygenase | purified 12hLO, xylenol orange hydroperoxide absorbance | Potency, µM (series often up to 108 µM), for the others: top-dose activity change, negative = inhibition, usual class: inhibitors | 580,000 compounds, 1.1% hits | AID 1671190; note: potency is the fitted concentration of half-maximal effect; % is set by controls: 0 for no effect and ±100 for the full control effect
Target sequence (P18054 whole entry, looked up): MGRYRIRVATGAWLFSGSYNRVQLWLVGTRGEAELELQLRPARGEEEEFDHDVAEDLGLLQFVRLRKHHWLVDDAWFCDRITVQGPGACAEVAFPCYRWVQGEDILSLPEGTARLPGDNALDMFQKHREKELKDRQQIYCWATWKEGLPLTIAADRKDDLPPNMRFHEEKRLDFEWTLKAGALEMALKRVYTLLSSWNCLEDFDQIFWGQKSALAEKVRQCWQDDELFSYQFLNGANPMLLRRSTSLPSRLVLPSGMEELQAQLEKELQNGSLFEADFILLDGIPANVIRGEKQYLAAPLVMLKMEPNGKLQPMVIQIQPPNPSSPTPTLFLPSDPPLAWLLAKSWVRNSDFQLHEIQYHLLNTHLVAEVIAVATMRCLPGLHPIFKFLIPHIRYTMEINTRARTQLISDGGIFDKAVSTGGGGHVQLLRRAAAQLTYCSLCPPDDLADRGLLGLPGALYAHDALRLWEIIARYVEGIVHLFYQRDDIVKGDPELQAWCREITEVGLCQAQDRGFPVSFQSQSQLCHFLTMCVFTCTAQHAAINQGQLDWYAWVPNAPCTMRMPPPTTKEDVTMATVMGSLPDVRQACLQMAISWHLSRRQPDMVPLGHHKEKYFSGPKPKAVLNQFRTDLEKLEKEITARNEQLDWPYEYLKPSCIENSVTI
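Purified human 12hLO (150 nM final) in 25 mM Hepes, 0.01% Triton X-100, pH 7.0 was preincubated 15 min at room temperature with compound. Then 40 uM arachidonic acid was added, 30 min. Hydroperoxide was read by Fe-XO absorbance ratio 573/405 nm.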
PI5P4K alpha inh: inhibitors of human PI5P4K alpha | P48426 | PI5P4Kalpha enzyme, ADP-Glo luminescence, 60 min; hits give low values | max response, % | 330,000 compounds, 1.2% hits | AID 652105; active = max response of -50% or lower; inconclusive = between -30% and -50%; inactive = -30% or higher; note: value at the top dose of about 77 µM; % is set by controls: 0 for no effect and ±100 for the full control effect
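Enzyme plus substrate dispensed, test compounds pinned in, then ATP (5 microM final) added. After 60 min at RT, ADP-Glo reagent 1 for 45 min and reagent 2 for 30 min preceded luminescence imaging.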
POLB inh: DNA polymerase beta (human) inhibition; P06746; Pol beta primer extension/strand displacement, fluorescence kinetic; Potency, µM (titrated, usually from 114 µM), for inactives: top-dose activity change, negative = inhibition, most hits filed as inhibitors; 340,000 compounds, 1.3% hits; AID 485314; note: potency is the fitted concentration of half-maximal effect; % is set by controls: 0 for no effect and ±100 for the full control effect
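Reaction started by 50 nM substrate onto compound-treated Pol beta (10 nM, 15 min preincubation, room temperature); plates read at 0 min and 10 min. Normalized concentration-effect data fitted by four-parameter Hill equation.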
Pol iota inh: blocks human DNA polymerase iota activity; 390,000 compounds, 1% hits; Q9UNA4; Potency, µM (highest dose often 115 µM), for inactives: at the highest dose activity, negative = inhibition, usual class: inhibitors; Pol iota fluorescent replication assay, 10 min; note: potency is the fitted concentration of half-maximal effect
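Pol iota at 10 nM preincubated 15 min with compounds at room temperature; reaction started with fluorescent substrate, 50 nM final. Fluorescence read kinetically at 0 and 10 min; buffer-only wells as negative control.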
Pol eta inh: blocks human DNA polymerase eta activity | recombinant Pol eta, fluorescent DNA replication assay | Potency, µM (top dose mostly 114 µM), for inactives: at the top dose activity change, negative = inhibition, actives largely listed as inhibitors | 390,000 compounds, 1.2% hits | AID 588591; note: potency is the fitted concentration of half-maximal effect; % is set by controls: 0 for no effect and ±100 for the full control effect
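Fluorescent replication assay: 50 nM final substrate added after a 15 min room-temperature compound preincubation with 10 nM enzyme. Signal taken at 0 min and again at 10 min.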
POLK inh: blocks human DNA polymerase kappa activity; Q9UBT6; Potency, µM (doses to about 107 µM), for the others: at the highest dose activity, negative = inhibition, actives largely listed as inhibitors; AID 588579; 400,000 compounds, 0.53% hits; purified Pol kappa, fluorescent DNA synthesis assay, 10 min; note: potency is the fitted concentration of half-maximal effect; % is set by controls: 0 for no effect and ±100 for the full control effect
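Inhibition of 10 nM Pol kappa is measured by a fluorescent read-out at 0 and 10 min following addition of 50 nM substrate (final), with a 15-min room-temperature compound preincubation.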
* hit, by the source's call; [ ] = remark or other dose. Unless noted, calls come from the whole dose curve; as a rule, active = well fitted inhibition curve with a large enough effect; inconclusive = small, poorly fitted or top-dose-only effect, or another doubt; inactive = no such curve, though single readings can be large or run the other way.

How did Cc1scc(C(=O)NCC2CCCCC2)c1C do in these assays?
12-LOX inh: 16µM*

Results for Cc1ccc(Cl)cc1NC(=O)COC(=O)c1ccccc1O ?
12-LOX inh: -10%; PI5P4K alpha inh: 6; POLB inh: -4%; Pol iota inh: 11%; Pol eta inh: 10%; POLK inh: -9%

Results for CCOc1cc(CNc2nn[nH]n2)cc(Br)c1OCc1ccc(F)cc1 ?
12-LOX inh: 25%

How did O=C(Cc1ccc(S(=O)(=O)N2CCCC2)s1)Nc1nc2c(s1)CCCC2 do in these assays?
12-LOX inh: inconclusive; PI5P4K alpha inh: inconclusive; POLB inh: inconclusive; Pol iota inh: inconclusive; Pol eta inh: 18µM*; POLK inh: -27%

How did O=C1C=C(c2ccc(C(=O)O)c(Cl)c2)C[C@@H](c2ccc3c(c2)OCO3)C1 do in these assays?
12-LOX inh: inconclusive; PI5P4K alpha inh: inconclusive; Pol iota inh: inconclusive; Pol eta inh: 50µM*; POLK inh: inconclusive

Results for COC(=O)C(C(=O)OC)C(c1ccc(Br)cc1)C(C)C(=O)c1ccc(C)cc1C (centres undefined) ?
12-LOX inh: 91%

Results for O=C(c1ccco1)N1CCC(C(=O)N2CCCCC2)CC1 ?
12-LOX inh: 2%

What do the screens show for `O=c1c2c(-c3cccs3)csc2nc(CN2CCOCC2)n1CCOc1ccccc1F`?
12-LOX inh: 8%

How did Cc1c(C(=O)N2CCN(c3ncccn3)CC2)oc2ccc(F)cc12 do in these assays?
12-LOX inh: -28%; PI5P4K alpha inh: 0; Pol iota inh: 10%; Pol eta inh: -19%; POLK inh: -9%

Results for O=C(Nc1cccc(Cl)c1)c1ccncc1 ?
12-LOX inh: -14%; PI5P4K alpha inh: 2; POLB inh: -2%; Pol iota inh: -8%; Pol eta inh: -8%; POLK inh: 5%

Results for COc1ccc(C(=O)N/C(=C\c2ccc(OC)c(OC)c2)C(=O)N2CCCCC2)cc1 ?
12-LOX inh: -40%; PI5P4K alpha inh: -9; POLB inh: 27%; Pol iota inh: 115%; Pol eta inh: -6%; POLK inh: 2%

What do the screens show for `O=C(COC(=O)C1(c2ccc(F)cc2)CCCC1)NCc1ccco1`?
12-LOX inh: -20%; PI5P4K alpha inh: inconclusive; POLB inh: 40µM*; Pol iota inh: 28%; Pol eta inh: -18%; POLK inh: -15%

What do the screens show for `Cn1c(=O)c2c(nc(NCc3ccco3)n2Cc2ccccc2)n(C)c1=O`?
12-LOX inh: 15%

How did COc1cc(SC)ccc1C(=O)O do in these assays?
12-LOX inh: 53%

What do the screens show for `CC(C)CCN1CCc2nc(N3CCc4ccccc4C3)[nH]c(=O)c2CC1`?
12-LOX inh: 40%

Results for Cc1ccc(C(=O)OCC(=O)c2ccc(C3CCCCC3)cc2)c(C)c1 ?
12-LOX inh: 3%

What do the screens show for `COC(=O)Cc1c(C)c2ccc(OCC(=O)C(C)(C)C)c(C)c2oc1=O`?
12-LOX inh: -2%

What do the screens show for `Cc1cccc(C)c1NC(=S)NC(=O)c1cccc(Cl)c1`?
12-LOX inh: 32µM*; PI5P4K alpha inh: -1

How did O=C(CCc1ccccc1)NNC(=S)NC(=O)c1ccc(Cl)cc1 do in these assays?
12-LOX inh: 13µM*; POLB inh: 90%; Pol iota inh: -16%; Pol eta inh: 12%; POLK inh: -8%

What do the screens show for `CCCn1c(NCc2ccco2)nc2c1c(=O)n(C)c(=O)n2C`?
12-LOX inh: 7%; PI5P4K alpha inh: inconclusive; POLB inh: 22µM*; Pol iota inh: inconclusive; Pol eta inh: inconclusive; POLK inh: inconclusive

Results for CCOC(=O)c1ccc(NC(=O)CSCc2ccco2)cc1 ?
12-LOX inh: inconclusive; POLB inh: inconclusive; Pol iota inh: 25µM*; Pol eta inh: inconclusive; POLK inh: inconclusive

How did CC(C)CC(=O)NC1(C(F)(F)F)C(=O)Nc2c1c(=O)[nH]c(=O)n2-c1ccccc1 (centres undefined) do in these assays?
12-LOX inh: 32µM*; POLB inh: 15%; Pol iota inh: 10%; Pol eta inh: -5%; POLK inh: 8%

Results for COc1cc(NC(=S)Nc2ccccn2)cc(OC)c1 ?
12-LOX inh: 32µM*; PI5P4K alpha inh: 2; POLB inh: 23%; Pol iota inh: 19%; Pol eta inh: -17%; POLK inh: -6%

Results for Cc1c(Cc2ccccc2)c(=O)oc2c(C)c(OCC(=O)NCCCO)ccc12 ?
12-LOX inh: 2%

Results for Cc1cc(C)cc(Oc2coc3c(CN(C)C)c(O)ccc3c2=O)c1 ?
12-LOX inh: 6.3µM*; PI5P4K alpha inh: -5; POLB inh: -5%; Pol iota inh: 141%; Pol eta inh: -11%; POLK inh: -9%

How did c1ccc(CCc2nnc3sc(-c4cc5ccccc5[nH]4)nn23)cc1 do in these assays?
12-LOX inh: -23%

How did Nc1ccc(Oc2ncccn2)cc1 do in these assays?
12-LOX inh: 58%; PI5P4K alpha inh: -22; POLB inh: 4%; Pol iota inh: inconclusive; Pol eta inh: 40µM*; POLK inh: -8%

What do the screens show for `CC1CCN(c2ccccc2NC(=S)NC(=O)c2ccco2)CC1`?
12-LOX inh: inconclusive; PI5P4K alpha inh: -1; Pol iota inh: -2%; Pol eta inh: -11%; POLK inh: -10%

What do the screens show for `CCCc1c(C(=O)NCCc2ccccc2)nnn1-c1ccccc1`?
12-LOX inh: 0%

Results for COc1ccc(N(CC(=O)N/N=C/c2ccco2)S(=O)(=O)c2ccccc2)cc1 ?
12-LOX inh: inconclusive; POLB inh: 8.9µM*; Pol iota inh: inconclusive; Pol eta inh: 89µM*; POLK inh: -22%

What do the screens show for `CN(C)S(=O)(=O)c1ccc(-c2csc(N/N=C/c3ccc(O)cc3)n2)cc1`?
12-LOX inh: inconclusive; PI5P4K alpha inh: -63*; POLB inh: 6%; Pol iota inh: inconclusive; Pol eta inh: -12%; POLK inh: -6%

What do the screens show for `COc1ccc(N2C(=O)/C(=C\c3ccco3)N=C2SCC(=O)N(C(C)C)C(C)C)cc1Cl`?
12-LOX inh: inconclusive; PI5P4K alpha inh: 0; POLB inh: 56µM*; Pol iota inh: 5%; Pol eta inh: -10%; POLK inh: -11%

How did CC(=O)Nc1cccc(-c2cc(NC=O)c3ncc(-c4ccc(C(C)=O)cc4)n3c2)c1 do in these assays?
12-LOX inh: -14%; PI5P4K alpha inh: -51*

How did Cc1cc(NC(=O)COc2cccc3cccnc23)no1 do in these assays?
12-LOX inh: 0%; POLB inh: 32µM*

What do the screens show for `COc1ccccc1-n1c(C)cc(/C=C2/C(=N)N3C(=NC2=O)SN=C3S(C)(=O)=O)c1C`?
12-LOX inh: -29%; PI5P4K alpha inh: -51*; POLB inh: -12%; Pol iota inh: -6%; Pol eta inh: 79µM*; POLK inh: -36%

High-throughput results deposited in PubChem BioAssay by National Center for Advancing Translational Sciences (NCATS).
